Results from PubChem BioAssay.

Experiments:
[1] = tested on: Botulinum neurotoxin type F light chain protease (Clostridium botulinum); assay: Clostridium botulinum type F light chain protease inhibitors, microsphere substrate cleavage, validation (AID 588459); conditions: multiplex microsphere protease substrate cleavage assay, flow cytometry; at 10 µM; stronger effect = higher value
[2] = target: Botulinum neurotoxin type A (Clostridium botulinum) (UniProt P0DPI0); assay: BoNT/A light chain protease inhibitors, biochemical, multiplex microsphere flow cytometry, validation set (AID 588460); conditions: at 10 µM, stronger effect = higher value
Chain of Botulinum neurotoxin type A (Clostridium botulinum) (P0DPI0 whole entry, looked up): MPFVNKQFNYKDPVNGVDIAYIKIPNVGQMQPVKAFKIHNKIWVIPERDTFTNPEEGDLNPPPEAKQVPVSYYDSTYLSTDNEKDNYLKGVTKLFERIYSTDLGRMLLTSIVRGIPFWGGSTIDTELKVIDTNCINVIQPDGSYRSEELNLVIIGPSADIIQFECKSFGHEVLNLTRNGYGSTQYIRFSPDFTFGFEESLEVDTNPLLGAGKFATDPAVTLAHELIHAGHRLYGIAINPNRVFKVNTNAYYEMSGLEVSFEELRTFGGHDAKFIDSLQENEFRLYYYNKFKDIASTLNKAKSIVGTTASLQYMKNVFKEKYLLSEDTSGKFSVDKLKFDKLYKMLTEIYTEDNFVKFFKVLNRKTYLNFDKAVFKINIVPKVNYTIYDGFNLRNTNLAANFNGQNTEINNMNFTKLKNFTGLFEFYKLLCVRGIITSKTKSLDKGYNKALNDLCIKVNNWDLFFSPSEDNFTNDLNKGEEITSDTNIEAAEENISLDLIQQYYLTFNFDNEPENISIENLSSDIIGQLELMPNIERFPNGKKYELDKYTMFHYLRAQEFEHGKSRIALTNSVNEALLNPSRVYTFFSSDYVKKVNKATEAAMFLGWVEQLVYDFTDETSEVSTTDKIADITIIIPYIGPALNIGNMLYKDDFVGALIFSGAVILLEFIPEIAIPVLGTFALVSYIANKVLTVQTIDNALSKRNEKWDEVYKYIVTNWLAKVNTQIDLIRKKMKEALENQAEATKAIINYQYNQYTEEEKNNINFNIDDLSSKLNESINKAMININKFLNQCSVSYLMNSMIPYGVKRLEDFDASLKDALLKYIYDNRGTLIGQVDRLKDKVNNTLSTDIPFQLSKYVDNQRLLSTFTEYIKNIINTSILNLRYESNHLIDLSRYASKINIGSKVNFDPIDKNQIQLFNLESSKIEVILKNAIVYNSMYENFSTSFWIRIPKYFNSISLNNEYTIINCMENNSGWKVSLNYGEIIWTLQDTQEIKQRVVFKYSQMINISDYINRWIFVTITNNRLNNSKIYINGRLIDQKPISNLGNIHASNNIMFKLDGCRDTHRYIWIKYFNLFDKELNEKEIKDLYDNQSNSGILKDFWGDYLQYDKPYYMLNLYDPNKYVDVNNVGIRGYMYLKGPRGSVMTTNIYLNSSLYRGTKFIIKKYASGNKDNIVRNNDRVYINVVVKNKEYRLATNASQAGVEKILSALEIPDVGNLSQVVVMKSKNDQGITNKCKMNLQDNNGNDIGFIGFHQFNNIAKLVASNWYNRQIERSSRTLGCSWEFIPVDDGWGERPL

[3] = target: Lethal factor (Bacillus anthracis) (UniProt P15917); assay: Bacillus anthracis lethal factor inhibition, microsphere flow cytometry protease assay, validation at 10 µM (AID 588461); conditions: multiplex microsphere protease cleavage assay, stronger effect = higher value
Chain of Lethal factor (Bacillus anthracis) (P15917 whole entry, looked up): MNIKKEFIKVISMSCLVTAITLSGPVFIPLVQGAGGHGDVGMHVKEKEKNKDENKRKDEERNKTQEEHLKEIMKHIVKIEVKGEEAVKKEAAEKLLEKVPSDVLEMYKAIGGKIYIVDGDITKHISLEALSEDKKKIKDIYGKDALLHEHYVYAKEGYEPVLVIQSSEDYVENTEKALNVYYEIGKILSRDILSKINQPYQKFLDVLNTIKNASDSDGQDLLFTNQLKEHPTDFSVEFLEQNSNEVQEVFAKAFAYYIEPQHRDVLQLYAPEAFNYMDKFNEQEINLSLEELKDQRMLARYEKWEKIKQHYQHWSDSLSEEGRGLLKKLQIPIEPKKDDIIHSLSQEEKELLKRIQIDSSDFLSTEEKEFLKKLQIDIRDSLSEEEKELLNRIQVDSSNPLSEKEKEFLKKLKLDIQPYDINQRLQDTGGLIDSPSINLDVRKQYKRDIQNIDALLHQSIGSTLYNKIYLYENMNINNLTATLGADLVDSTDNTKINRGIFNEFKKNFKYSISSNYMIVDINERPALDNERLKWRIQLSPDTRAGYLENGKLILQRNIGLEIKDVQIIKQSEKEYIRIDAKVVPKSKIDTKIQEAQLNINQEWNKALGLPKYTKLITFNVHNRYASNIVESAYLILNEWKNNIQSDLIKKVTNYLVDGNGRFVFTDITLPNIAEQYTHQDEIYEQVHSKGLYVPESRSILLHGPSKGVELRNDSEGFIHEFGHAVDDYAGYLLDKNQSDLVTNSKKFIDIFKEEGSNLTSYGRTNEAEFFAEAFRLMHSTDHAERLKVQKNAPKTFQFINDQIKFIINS

Measured: inhibition

C(=C\c1ccc2ccccc2n1)/c1ccccc1
inactive: [1] 1.3% | [2] 0.8% | [3] -3.3%

CSc1cccc(NC(=O)/C=C/c2ccccc2)c1
inactive: [1] -0.9% | [2] -2.3% | [3] -8.2%

COc1cc2nc(N3CCN(C(=O)C4COc5ccccc5O4)CC3)nc(N)c2cc1OC (stereo not drawn)
inactive: [1] -0.3% | [2] 0% | [3] -2.9%

CC(=O)NC(Cc1c[nH]c2ccccc12)C(=O)N/N=C/c1ccccc1 (stereo not drawn)
inactive: [1] -1.4% | [2] -0.1% | [3] -5.7%

O=C1CC(c2ccc(OCCCCCOc3ccc(C4CC(=O)NC4=O)cc3)cc2)C(=O)N1 (stereo not drawn)
inactive: [1] 2.5% | [2] 1.1% | [3] 2.1%

COc1ccc(-c2c3c(=O)n(C)c(=O)n(C)c3cn2C2CCCCC2)cc1
inactive: [1] 1.1% | [2] -1.9% | [3] -3.1%

CC(=O)[C@@H]1[C@@H](C(=O)c2ccc(C)cc2)[C@]2(C(=O)Nc3ccccc32)[C@H]2C=Cc3cc(F)ccc3N12
inactive: [1] 2.2% | [2] 1.6% | [3] -6.9%

CCc1ccc2oc(=O)cc(CN3CCC(C)CC3)c2c1
inactive: [1] 5.5% | [2] 0.8% | [3] 1.4%

CC(C)Cc1cc(C(=O)N2CCC(N3CCC(C(=O)N4CCCC4)CC3)CC2)n[nH]1
inactive: [1] -0.1% | [2] -2% | [3] -0.4%

COc1cc(OC)c(C2C(C#N)=C(N)OC3=C2C(=O)CC(C)(C)C3)cc1OC (stereo not drawn)
inactive: [1] -2.6% | [2] 0.8% | [3] 4.6%

COc1ccc2nc(Nc3nc(CSc4ccc(C)cc4)cc(=O)[nH]3)nc(C)c2c1
inactive: [1] 0.6% | [2] -0.3% | [3] 2%

CN1CCC(OC(c2ccccc2)c2ccccc2)CC1
inactive: [1] -0.8% | [2] -0.5% | [3] -5.1%

CC(=O)N1CC23C=CC(CC2CC12CCCCCC2)O3 (stereo not drawn)
inactive: [1] 1.3% | [2] -1.4% | [3] 1.3%

O=C(O)CCCCCN=C1CCc2ccccc2N1
inactive: [1] 1.6% | [2] -0.4% | [3] 0.8%

Fc1ccc(-c2cc(-c3ccccc3)nc(-n3cccn3)n2)cc1
inactive: [1] -6.3% | [2] -0.2% | [3] 2.3%

Cc1cc(O)c2/c(=N\N)c(-c3csc(C)n3)coc2c1
inactive: [1] -0.4% | [2] -1% | [3] 2.2%

O=CNC1CCCc2c1[nH]c1ccc(Cl)cc21 (stereo not drawn)
inactive: [1] -1.4% | [2] 0.2% | [3] 1.6%

CCOC(=O)Cn1c(C)cc(=O)c2ccccc21
inactive: [1] 6.3% | [2] 1.7% | [3] 9.6%

O=C(CCSc1ccccc1)N1CCCC1
inactive: [1] 1.2% | [2] -0.9% | [3] -2.3%

CCOC(=O)C1CCCN(Cc2nc(Cc3cccc(F)c3)no2)C1 (stereo not drawn)
inactive: [1] 0.1% | [2] -0.4% | [3] 0.6%

CCOc1ccc2[nH]c3c(=O)n(CCc4ccc(OC)cc4)cnc3c2c1
inactive: [1] 1.7% | [2] 2% | [3] 0.2%

COc1cccc(=O)c2c(C)n(CC(=O)c3ccccc3)c(C)c12
inactive: [1] -4.4% | [2] 0.1% | [3] -9.8%

N=c1c[n+](N2CCOCC2)[n-]o1
inactive: [1] -6.3% | [2] 0.1% | [3] 0.2%

c1ccc(-c2ccccn2)nc1
inactive: [1] -0.7% | [2] 0.3% | [3] 6.3%

CC(C)C1Cc2[nH]c(=O)c(C(=O)O)cc2CO1 (stereo not drawn)
inactive: [1] 2.3% | [2] -0.9% | [3] -1.4%

Cc1cccc(-c2ncc(CN3CCN(CC(C)C)C(CCO)C3)cn2)c1 (stereo not drawn)
inactive: [1] 2.6% | [2] 0.9% | [3] 0.4%
